# Experimental data published in PubChem BioAssay.
# Activity calls are given as the source filed them. Unless noted, the rule behind the calls is not given here.
# Tests used:
# [1] = test system: XIP peptide (Xip251-270) binding; assay: small-molecule binders of XIP peptide, primary screen, biochemical, small-molecule microarray, fluorescence 635/667 nm, 0.1 µg/mL protein (AID 1182); conditions: fluorescent protein binding, 635 nm, higher = more signal, called active from +8 up or from −8 down
# [2] = test system: XIP peptide (Xip251-270); assay: small-molecule binders of XIP peptide, primary screen, biochemical, small-molecule microarray, fluorescence 635/667 nm, 0.5 µg/mL protein (AID 1183); conditions: small-molecule microarray binding, fluorescence 635 nm; higher = more signal
# [3] = Plasmodium falciparum growth inhibition, primary screen, strain 3D7, DAPI fluorescence, 100 nL (AID 1184);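 note: parasites grown inside human red blood cells in medium with human serum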; conditions: P. falciparum 3D7 growth, 3 d, higher = more signal
# [4] = biological target: Homeobox protein Hox-A13 (Mus musculus) (UniProt Q62424); assay: inhibitors of HoxA13-DNA binding, primary screen, biochemical, fluorescence polarization, labeled oligonucleotide (AID 1185); conditions: 15 min, higher = more signal, called active from +8 up or from −8 down
# [5] = inhibitors of hydroxyurea-induced Chk1 phosphorylation, primary screen, imaging, HeLa, phospho-Chk1 antibody, percent positive cells (AID 1186); conditions: hydroxyurea-induced phospho-Chk1 immunofluorescence imaging, higher = more signal
# [6] = inhibitors of hydroxyurea-induced Chk1 phosphorylation, primary screen, imaging, HeLa, phospho-Chk1 nuclear intensity (AID 1187); conditions: hydroxyurea-induced phospho-Chk1 immunofluorescence imaging, higher = more signal
# Sequence of Homeobox protein Hox-A13 (Mus musculus) (Q62424 whole entry, looked up): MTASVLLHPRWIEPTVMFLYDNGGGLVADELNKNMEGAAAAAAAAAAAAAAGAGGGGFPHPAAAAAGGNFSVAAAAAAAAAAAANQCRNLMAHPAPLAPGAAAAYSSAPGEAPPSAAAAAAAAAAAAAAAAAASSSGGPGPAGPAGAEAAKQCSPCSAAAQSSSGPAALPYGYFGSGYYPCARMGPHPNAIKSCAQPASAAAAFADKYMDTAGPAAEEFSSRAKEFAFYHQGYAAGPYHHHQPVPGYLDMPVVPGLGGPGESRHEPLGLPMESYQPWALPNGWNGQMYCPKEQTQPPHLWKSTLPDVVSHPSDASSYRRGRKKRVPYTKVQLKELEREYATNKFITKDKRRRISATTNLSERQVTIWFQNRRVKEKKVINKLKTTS
SMILES,composite z-score [1],composite z-score [2],z-score [3],z-score [4],z-score [5],z-score [6]
CCN(CC)c1ccc(N2CC=CC34O[C@@H]5/C=C\CCCOC(=O)C5[C@H]3C(=O)N(CCCCCCO)[C@@H]4C2=O)cc1 (some centres not stated),1.51 (inactive),0.897,-0.789,-5.09 (inactive),-0.0771 (inactive),1.02 (inactive)
O=C1c2ccccc2[C@](Cc2ccccc2I)(C(=O)NCC(F)(F)F)[C@H](c2ccc(CO)cc2)N1Cc1ccccc1,0.164 (inactive),0.647,-0.945,-4.04 (inactive),-0.25 (inactive),-0.634 (inactive)
COC(=O)c1ccc(OC)c(/C=C\CC(CCc2ccccc2)OC(C)=O)c1 (configuration not stated),-0.521 (inactive),-0.187,0.522,-1.15 (inactive),0.177 (inactive),0.453 (inactive)
COc1cc2c(cc1OC)CN(C(=O)[C@@H]1[C@H]3C(=O)O[C@H](c4ccccc4)[C@H](c4ccccc4)N3[C@H](c3ccc(O)cc3)[C@@]13C(=O)Nc1ccc(C#CCNC(N)=O)cc13)CC2,0.503 (inactive),-0.0161,-0.656,-1.67 (inactive),0.259 (inactive),0.278 (inactive)
C=C(COC)C(=O)CC[C@H](OC(=O)c1ccccc1-c1ccccc1C(=O)O)c1ccc(CO)o1,1.28 (inactive),0.393,0.399,-6.22 (inactive),0.44 (inactive),-0.37 (inactive)
CN(C)CCCNC(=O)[C@@]1(Cc2ccccc2I)c2ccccc2C(=O)N(Cc2ccccc2Cl)[C@H]1c1ccc(CO)cc1,0.191 (inactive),0.774,-2.21,-0.316 (inactive),-0.022 (inactive),-0.461 (inactive)
C=CCNC(=O)[C@@H]1[C@H]2C(=O)O[C@H](c3ccccc3)[C@H](c3ccccc3)N2[C@H](c2ccc(O)cc2)[C@@]12C(=O)Nc1ccc(C#CCCO)cc12,3.57 (inactive),0.693,-0.37,-5.14 (inactive),-0.154 (inactive),-0.0542 (inactive)
COCCOC(=O)N1C(=O)[C@@]2(c3cc(C#CCNC(N)=O)ccc31)[C@H](c1ccc(OCCO)cc1)N1[C@H](c3ccccc3)[C@H](c3ccccc3)OC(=O)[C@H]1[C@@H]2C(=O)N1CCN(c2ncccn2)CC1,-0.299 (inactive),0.245,-1.91,0.513 (inactive),-0.117 (inactive),-0.434 (inactive)
CCCCC(=C=CC[C@H](O)c1ccccc1OCCO)C[C@H](O)c1ccccn1,0.418 (inactive),0.318,-0.966,-3.35 (inactive),0.305 (inactive),0.113 (inactive)
CC(C)CNC(=O)[C@@]1(c2ccc([N+](=O)[O-])cc2)CC(=O)N(C(C)C)[C@@H]1c1ccc(CO)cc1,-0.299 (inactive),0.131,-0.253,-1.21 (inactive),-0.19 (inactive),-0.0822 (inactive)
CC(C)(C)OC(=O)CC[C@@]1(C(=O)N2CCCCC2)N=C(c2ccc(OCCCO)cc2)O[C@@H]1c1ccccc1N=[N+]=[N-],0.416 (inactive),0.83,-2.08,-3.63 (inactive),-0.184 (inactive),-0.414 (inactive)
CCCNC(=O)[C@@]1(Sc2ccc(C)cc2)CC(=O)N(Cc2ccccc2)[C@@H]1c1ccc(CO)cc1I,0.334 (inactive),0.889,0.179,-2.54 (inactive),0.264 (inactive),0.372 (inactive)
C[C@]12C(=O)N(CCCCCO)[C@@H]3C(=O)N(c4ccc(Cl)cc4)CC=CC31O[C@@H]1/C=C\CCCOC(=O)C12 (some centres not stated),0.951 (inactive),0.0211,1.77,-4.29 (inactive),0.0276 (inactive),0.596 (inactive)
COc1ccc([Si](C)(C)[C@H]2[C@H](CCn3cc(CCO)nn3)O[C@@]3(C(=O)N(Cc4cccc(N5C(=O)c6cccc7cccc5c67)c4)c4ccccc43)[C@@H]2C)cc1,0.979 (inactive),0.697,-2.55,-2.56 (inactive),-0.854 (inactive),0.0226 (inactive)
COCCOC(=O)N1C(=O)[C@@]2(c3cc(C#CCCO)ccc31)[C@H](C(=O)NC[C@H](O)c1ccccc1)[C@H]1C(=O)O[C@H](c3ccccc3)[C@H](c3ccccc3)N1[C@@H]2c1ccccc1OCCO,0.355 (inactive),0.564,-0.89,-2.38 (inactive),0.308 (inactive),0.431 (inactive)
COCCOC(=O)N1C(=O)[C@@]2(c3cc(C#CC4(O)CCCCCC4)ccc31)[C@H](C(=O)N1CCN(c3ncccn3)CC1)[C@H]1C(=O)O[C@H](c3ccccc3)[C@H](c3ccccc3)N1[C@@H]2c1ccc(O)cc1,0.119 (inactive),0.723,-0.849,-0.575 (inactive),0.133 (inactive),0.559 (inactive)
CCCC=C(CCC)[C@@H](NS(=O)(=O)c1ccccc1)c1ccc(C(F)(F)F)cc1,-0.363 (inactive),0.528,0.118,-1.19 (inactive),-0.147 (inactive),-0.423 (inactive)
